The campaign covered roughly 5,500 compounds. About 2,000 (36%) were called active. Not shown: some 18% with an inconclusive outcome. Rule as the data show it: active = normalized growth mostly below about 0.91 (no sharp cut-off); inconclusive = no clear call, values can overlap the other calls; inactive = mostly above about 0.92. Some of the results follow.
Assay: chemical genetic growth profiling, strain panel (AID 1159580);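 also: tested at 20 µM; growth read once vehicle control cultures reached saturation at 30 °C; 1 = growth at the plate median or of vehicle wells; lower values mean less growth of the strain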
Details: S. cerevisiae deletion strains, growth OD
[1] = locus YAL013W, strain DEP1, stronger effect = lower value
[2] = locus YAL040C, strain CLN3, stronger effect = lower value
[3] = locus YCL061C, strain MRC1 (second series), stronger effect = lower value
[4] = locus YDR150W, strain NUM1, stronger effect = lower value
[5] = locus YDR363W, strain ESC2, stronger effect = lower value
[6] = locus YER002W, strain NOP16, stronger effect = lower value
[7] = locus YJR075W, strain HOC1, stronger effect = lower value
[8] = locus YNL153C, strain GIM3, stronger effect = lower value
[9] = locus YNL175C, strain NOP13, stronger effect = lower value
[10] = locus YNL197C, strain WHI3, stronger effect = lower value
[11] = locus YNL224C, strain SQS1, stronger effect = lower value
[12] = locus YOR083W, strain WHI5 (second series), stronger effect = lower value
[13] = locus YPL055C, strain LGE1, stronger effect = lower value
[14] = locus YGR078C, strain PAC10, stronger effect = lower value
[15] = locus YAR019C, strain CDC15, stronger effect = lower value
[16] = locus YBL105C, strain PKC1, stronger effect = lower value
[17] = locus YBR135W, strain CKS1, stronger effect = lower value
[18] = locus YBR136W, strain MEC1, stronger effect = lower value
[19] = locus YBR160W, strain CDC28, stronger effect = lower value
[20] = locus YDL017W, strain CDC7, stronger effect = lower value
[21] = locus YDL028C, strain MPS1, stronger effect = lower value
[22] = locus YDL101C, strain DUN1, stronger effect = lower value
[23] = locus YDL108W, strain KIN28, stronger effect = lower value
[24] = locus YDL132W, strain cdc53, stronger effect = lower value
[25] = locus YDL214C, strain PRR2, stronger effect = lower value
[26] = locus YDR052C, strain DBF4, stronger effect = lower value
[27] = locus YDR054C, strain cdc34, stronger effect = lower value
[28] = locus YDR226W, strain ADK1, stronger effect = lower value
[29] = locus YDR477W, strain SNF1, stronger effect = lower value
[30] = locus YER123W, strain YCK3, stronger effect = lower value
[31] = locus YER133W, strain GLC7, stronger effect = lower value
[32] = locus YFL009W, strain cdc4, stronger effect = lower value
[33] = locus YFL029C, strain CAK1, stronger effect = lower value
[34] = locus YFR003C, strain YPI1, stronger effect = lower value
[35] = locus YFR019W, strain FAB1, stronger effect = lower value
[36] = locus YFR028C, strain CDC14, stronger effect = lower value
[37] = locus YGR040W, strain KSS1, stronger effect = lower value
[38] = locus YGR052W, strain FMP48, stronger effect = lower value
[39] = locus YGR092W, strain DBF2, stronger effect = lower value
[40] = locus YHR030C, strain SLT2, stronger effect = lower value
[41] = locus YHR079C, strain IRE1, stronger effect = lower value
[42] = locus YHR082C, strain KSP1, stronger effect = lower value
[43] = locus YHR205W, strain SCH9, stronger effect = lower value
[44] = locus YIL147C, strain SLN1, stronger effect = lower value
[45] = locus YJL095W, strain BCK1, stronger effect = lower value
[46] = locus YJL128C, strain PBS2, stronger effect = lower value
[47] = locus YJL157C, strain FAR1, stronger effect = lower value
[48] = locus YJR016C, strain ILV3, stronger effect = lower value
[49] = locus YJR066W, strain TOR1 (second series), stronger effect = lower value
[50] = locus YJR066W, strain TOR1, stronger effect = lower value
[51] = locus YKL048C, strain ELM1, stronger effect = lower value
[52] = locus YKL067W, strain YNK1, stronger effect = lower value
[53] = locus YKL101W, strain HSL1, stronger effect = lower value
[54] = locus YKL193C, strain SDS22, stronger effect = lower value
[55] = locus YKL203C, strain TOR2, stronger effect = lower value
[56] = locus YLR113W, strain HOG1, stronger effect = lower value
[57] = locus YLR133W, strain CKI1, stronger effect = lower value
[58] = locus YLR403W, strain SFP1, stronger effect = lower value
[59] = locus YML070W, strain DAK1, stronger effect = lower value
[60] = locus YMR001C, strain CDC5, stronger effect = lower value
[61] = locus YMR205C, strain PFK2 (second series), stronger effect = lower value
[62] = locus YMR277W, strain FCP1, stronger effect = lower value
[63] = locus YNL006W, strain LST8, stronger effect = lower value
[64] = locus YNL020C, strain ARK1, stronger effect = lower value
[65] = locus YNL161W, strain CBK1, stronger effect = lower value
[66] = locus YNL183C, strain NPR1, stronger effect = lower value
[67] = locus YNL207W, strain RIO2, stronger effect = lower value
[68] = locus YNL222W, strain SSU72, stronger effect = lower value
[69] = locus YNL307C, strain MCK1 (second series), stronger effect = lower value
[70] = locus YOL078W, strain AVO1, stronger effect = lower value
[71] = locus YOL136C, strain PFK27, stronger effect = lower value
[72] = locus YOR061W, strain CKA2, stronger effect = lower value
[73] = locus YOR329C, strain SCD5, stronger effect = lower value
[74] = locus YPL031C, strain PHO85, stronger effect = lower value
[75] = locus YPL153C, strain RAD53, stronger effect = lower value
[76] = locus YPL204W, strain HRR25, stronger effect = lower value
[77] = locus YPL209C, strain IPL1, stronger effect = lower value
[78] = locus YPL256C, strain CLN2, stronger effect = lower value
[79] = locus YPR025C, strain CCL1, stronger effect = lower value
[80] = locus YPR106W, strain ISR1, stronger effect = lower value
[81] = locus YPR111W, strain DBF20, stronger effect = lower value
[82] = strain NNK1, stronger effect = lower value
[83] = strain TSCII, stronger effect = lower value

Measured: normalized growth

CN1C[C@H](CNC(=O)OCc2ccccc2)C[C@@H]2c3cccc4c3c(cn4C)C[C@H]21
inactive: [1] 0.987 | [2] 0.985 | [3] 0.998 | [4] 0.994 | [5] 1.01 | [6] 1.04 | [7] 0.969 | [8] 0.904 | [9] 1.01 | [10] 0.994 | [11] 1.04 | [12] 0.969 | [13] 1.02

C[C@]12N[C@H](Cc3ccccc31)c1ccccc12
inactive: [2] 1.04 | [3] 0.988 | [4] 1 | [5] 0.953 | [6] 0.964 | [14] 0.973 | locus YMR307W, strain GAS1, stronger effect = lower value 1 | locus YNL128W, strain TEP1, stronger effect = lower value 0.992 | [8] 0.978 | [9] 0.98 | [10] 0.957 | [11] 0.979 | [12] 0.995

O=C(CCn1c(=O)oc2ccccc21)Sc1ccc(C(F)(F)F)cc1
active: [39] 0.473 | [40] 0.318 | [41] 0.479 | [49] 0.418 | [56] 0.848 | [69] 0.557 | [72] 0.607 | [75] 0.552 | [78] 0.83
inactive: [15] 0.931 | [16] 0.962 | [17] 0.957 | [18] 0.941 | [19] 0.951 | [20] 0.967 | [21] 0.925 | [22] 0.975 | [23] 0.94 | [24] 0.965 | [25] 0.793 | [26] 0.961 | [27] 0.936 | [28] 0.951 | [29] 0.742 | [30] 0.677 | [31] 0.876 | [32] 0.917 | [33] 0.937 | [34] 0.97 | [35] 0.942 | [36] 0.958 | [37] 0.7 | [38] 0.774 | [42] 0.781 | [43] 0.792 | [44] 0.935 | [45] 0.838 | [46] 0.929 | [47] 0.703 | [48] 0.966 | [50] 0.587 | [51] 0.897 | [52] 0.779 | [53] 0.834 | [54] 0.955 | [55] 0.937 | [57] 0.779 | [58] 0.799 | [59] 0.879 | [60] 0.938 | [61] 0.882 | [62] 0.919 | [63] 0.954 | [64] 0.783 | [65] 0.962 | [66] 0.778 | [67] 0.949 | [68] 0.935 | [70] 0.951 | [71] 0.851 | locus YOR119C, strain RIO1, stronger effect = lower value 0.922 | [73] 0.965 | [74] 0.732 | [76] 0.813 | [77] 0.971 | [79] 0.956 | [80] 0.956 | [81] 0.93 | [82] 0.96 | [83] 0.931

O=C(CCn1c(=O)oc2ccccc21)Sc1ccc(Cl)cc1Cl
inactive: [15] 0.894 | [16] 0.935 | [17] 0.914 | [18] 0.913 | [20] 0.942 | [22] 0.971 | [23] 0.897 | [24] 0.9 | [26] 0.936 | [28] 0.899 | [32] 0.905 | [33] 0.878 | [34] 0.917 | [36] 0.914 | [44] 0.92 | [46] 0.907 | [48] 0.915 | [54] 0.903 | [60] 0.911 | [63] 0.91 | [65] 0.923 | [67] 0.908 | [68] 0.892 | [70] 0.918 | [73] 0.936 | [77] 0.922 | [79] 0.923 | [80] 0.944 | [81] 0.92 | [82] 0.935 | [83] 0.898
active: [19] 0.895 | [21] 0.884 | [25] 0.359 | [27] 0.748 | [29] 0.222 | [30] 0.278 | [31] 0.435 | [35] 0.311 | [37] 0.289 | [38] 0.306 | [39] 0.164 | [40] 0.149 | [41] 0.253 | [42] 0.281 | [43] 0.286 | [45] 0.229 | [47] 0.503 | [49] 0.197 | [50] 0.227 | [51] 0.745 | [52] 0.597 | [53] 0.433 | [55] 0.348 | [56] 0.221 | [57] 0.387 | [58] 0.205 | [59] 0.519 | [61] 0.662 | [62] 0.873 | [64] 0.383 | [66] 0.249 | [69] 0.196 | [71] 0.45 | [72] 0.334 | locus YOR231W, strain MKK1, stronger effect = lower value 0.251 | [74] 0.342 | [75] 0.216 | [76] 0.402 | [78] 0.255

N#Cc1cccc(Cn2c(=O)oc3ccccc32)c1
inactive: [1] 0.988 | locus YBR229C, strain ROT2, stronger effect = lower value 0.991 | [22] 0.977 | [4] 0.998 | locus YEL061C, strain CIN8, stronger effect = lower value 0.989 | [14] 1 | locus YGR229C, strain SMI1, stronger effect = lower value 0.985 | [40] 0.907 | locus YHR087W, strain rtc3, stronger effect = lower value 0.988 | locus YJL187C, strain SWE1, stronger effect = lower value 0.996 | locus YJR043C, strain POL32, stronger effect = lower value 1 | [7] 0.986 | locus YKL190W, strain CNB1, stronger effect = lower value 1 | locus YLR039C, strain RIC1, stronger effect = lower value 1.04 | locus YLR058C, strain SHM2 (second series), stronger effect = lower value 0.998 | locus YLR085C, strain ARP6, stronger effect = lower value 1.11 | locus YLR262C, strain YPT6, stronger effect = lower value 1.01 | locus YML094W, strain GIM5, stronger effect = lower value 0.972 | locus YMR219W, strain ESC1, stronger effect = lower value 0.993 | locus YMR263W, strain SAP30, stronger effect = lower value 0.995 | [8] 0.998 | locus YNL298W, strain CLA4 (second series), stronger effect = lower value 0.996 | locus YNL322C, strain KRE1, stronger effect = lower value 0.984 | locus YNR030W, strain Alg12, stronger effect = lower value 0.977 | locus YOL006C, strain TOP1, stronger effect = lower value 1.04 | [13] 1.01 | locus YPL241C, strain CIN2, stronger effect = lower value 1.06 | locus YPR135W, strain CTF4, stronger effect = lower value 1

— PubChem BioAssay AID1159580 (chemical genetic matrix, 2015)
